# Source: ChEMBL document CHEMBL1201862, “PubChem BioAssay data set” (2004)
# Out of some 400,000 compounds screened, about 2,100 (0.53%) were called active. Not shown: some 14% with an inconclusive outcome. No rule for the calls is given here. Shown is part of a subset that was picked to be rich in actives.
# Target: Ataxin-2 (Homo sapiens) (UniProt Q99700)
# Test: qHTS for Inhibitors of ATXN expression.
# Assay type: functional
# Sequence of Ataxin-2 (Homo sapiens) (Q99700 whole entry): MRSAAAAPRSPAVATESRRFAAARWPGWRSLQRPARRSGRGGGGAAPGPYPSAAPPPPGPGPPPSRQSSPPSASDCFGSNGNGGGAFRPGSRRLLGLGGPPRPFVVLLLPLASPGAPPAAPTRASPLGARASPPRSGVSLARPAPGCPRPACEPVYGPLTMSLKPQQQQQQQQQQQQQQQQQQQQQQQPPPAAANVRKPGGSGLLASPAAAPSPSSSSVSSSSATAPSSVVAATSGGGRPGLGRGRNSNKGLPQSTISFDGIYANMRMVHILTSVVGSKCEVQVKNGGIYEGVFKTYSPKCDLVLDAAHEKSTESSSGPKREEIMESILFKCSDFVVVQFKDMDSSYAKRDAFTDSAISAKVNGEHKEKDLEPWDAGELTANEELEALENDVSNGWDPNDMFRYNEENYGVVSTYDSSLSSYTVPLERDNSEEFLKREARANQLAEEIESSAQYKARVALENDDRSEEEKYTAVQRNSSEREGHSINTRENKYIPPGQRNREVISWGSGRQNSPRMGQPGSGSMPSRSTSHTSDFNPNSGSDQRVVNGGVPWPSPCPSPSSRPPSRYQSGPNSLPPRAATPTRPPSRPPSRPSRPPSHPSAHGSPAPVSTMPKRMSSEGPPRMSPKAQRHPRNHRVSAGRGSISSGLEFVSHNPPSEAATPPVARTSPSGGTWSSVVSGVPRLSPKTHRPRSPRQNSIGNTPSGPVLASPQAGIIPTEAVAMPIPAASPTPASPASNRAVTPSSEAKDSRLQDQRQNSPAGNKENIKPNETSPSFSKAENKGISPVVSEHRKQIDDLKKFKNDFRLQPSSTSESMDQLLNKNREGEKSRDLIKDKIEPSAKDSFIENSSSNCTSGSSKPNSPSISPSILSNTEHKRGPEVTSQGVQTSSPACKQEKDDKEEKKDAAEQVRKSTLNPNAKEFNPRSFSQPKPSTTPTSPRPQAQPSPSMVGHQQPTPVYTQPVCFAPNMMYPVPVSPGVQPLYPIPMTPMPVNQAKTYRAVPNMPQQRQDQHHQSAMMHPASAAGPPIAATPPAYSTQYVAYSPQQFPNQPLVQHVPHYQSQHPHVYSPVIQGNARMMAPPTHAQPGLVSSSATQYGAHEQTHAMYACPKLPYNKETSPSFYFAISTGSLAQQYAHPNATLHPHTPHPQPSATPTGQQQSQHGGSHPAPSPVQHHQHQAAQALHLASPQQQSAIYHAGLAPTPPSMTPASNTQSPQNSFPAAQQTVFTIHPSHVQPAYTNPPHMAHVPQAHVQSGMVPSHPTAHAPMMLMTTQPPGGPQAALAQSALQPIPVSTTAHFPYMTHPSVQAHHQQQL
row,Compound,Potency
1,CCOC(=O)N1CCN(Cc2nc3ccc([N+](=O)[O-])cc3c(=O)n2-c2cccc(OC)c2)CC1,inactive
2,O=C(NC1=NCCS1)c1ccc(Cl)c(S(=O)(=O)N2CCOCC2)c1,inactive
3,NC(=S)N/N=C/c1c[nH]c2ccc(OCc3ccccc3)cc12,12.6 µM (active)
4,CC1CCN(C(=O)CCC(=O)Nc2nnc(C(F)(F)F)s2)CC1,inactive
5,Cc1ccc2c(N)c(C(=O)c3ccccc3)sc2n1,inactive
6,CCn1nc(-c2ccccc2)c2nc3ccccc3nc21,inactive
7,O=C(c1cc([N+](=O)[O-])cc([N+](=O)[O-])c1)N1CCN(Cc2ccc3c(c2)OCO3)CC1,inactive
8,CCCCn1nc(NC(=O)c2cccs2)c2cc3ccccc3nc21,inactive
9,O=c1c(Cl)cc(Cl)nn1-c1ccccc1,25.1 µM (active)
10,Cc1ccc(C)c(NC(=O)CCNS(=O)(=O)c2ccc3nc(O)oc3c2)c1,inactive
11,CCc1ccc(C(c2ccccc2)c2c(C)[nH]c3ccccc23)s1 (stereo not drawn),39.8 µM (active)
12,COc1ccc(OC)c(C=Cc2ccc([N+](=O)[O-])cc2)c1,inactive
13,COc1ccc(C2C3=C(CCCC3=O)N(CC(=O)O)C3=C2C(=O)CCC3)cc1Cl,inactive
14,O=C1NC[C@@H](c2ccccc2)OC(=O)[C@@H](Cc2ccc(F)cc2)CC/C=C/C[C@H]1CC(=O)N(CCO)Cc1ccccc1,28.2 µM (active)
15,O=S(=O)([N-]c1nc2ccccc2nc1-[n+]1ccn(Cc2ccccc2)c1)c1ccc(Br)cc1,inactive
16,CCCCCc1cc(=O)oc2c(C(CCN3CCCC(C)C3)c3ccc(OC)cc3)c(OC)cc(OC)c12 (stereo not drawn),31.6 µM (active)
17,Cc1ccc(NC(=O)C2CCN(C(=O)c3ccco3)CC2)cc1,inactive
18,CC(C)c1ccc(NC(=O)c2cc(S(=O)(=O)NCc3ccccc3Cl)ccc2F)cc1,28.2 µM (active)
19,O=C1C=CC(=O)N1c1ccc(OC(F)F)cc1,39.8 µM (active)
20,Cc1ccc(C(=O)C(C)[n+]2cccc(C(N)=O)c2)cc1 (stereo not drawn),inactive
21,CCNc1nc(-c2sc(NC(=O)C(C)(C)C)nc2C)c(-n2cc(-c3ccccc3)nn2)s1,15.8 µM (active)
22,CN(C)/C=N/c1c(Br)cc(Br)c2nonc12,inactive
23,CCN(CC)c1ccc2cc(-c3nnc(-c4ccccc4)o3)c(=O)oc2c1,inactive
24,COC(=O)C1=CN(Cc2ccc(OC)c(OC)c2)C=C(C(=O)OC)C1c1cccc(OC)c1OC,inactive

row,Compound,Potency
1,O=C(O)/C=C/C(=O)NNc1ccc([N+](=O)[O-])cc1,13.4 µM (active)
2,Cc1ccc2oc(=O)c(S(=O)(=O)c3ccc(F)cc3)cc2c1,inactive
3,CC(C)c1ccccc1NC(=O)CN1C(=O)c2cccc3cccc1c23,inactive
4,COc1ccc(C(=O)COC(=O)/C=C/c2ccco2)cc1F,inactive
5,CCn1c(/C=C/c2cc[n+](C)cc2)nc2ccccc21,inactive
6,CC(C)CNC(=O)COC(=O)c1c2c(nc3ccccc13)/C(=C/c1cccs1)CC2,inactive
7,O=C(CN(Cc1ccccc1)C(=O)c1csnn1)NCCc1ccccc1,inactive
8,CC(O)CNCCCCOc1ccc(OCc2ccccc2)cc1 (stereo not drawn),inactive
9,C[C@@H]1CN([C@H](C)CO)C(=O)Cc2cc(NS(=O)(=O)c3ccc(Cl)cc3)ccc2O[C@H]1CN(C)Cc1ccc(C(F)(F)F)cc1,25.1 µM (active)
10,O=C(NC(=S)Nc1ccc(N2CCCC2)cc1)c1ccc(F)cc1,inactive
11,CCn1c(SC(C)C(=O)Nc2nnc(C)s2)nnc1-c1ccco1 (stereo not drawn),inactive
12,COc1ccc(Br)cc1/C=C/C(=O)NC(=S)Nc1ccc(Cl)c(C(=O)O)c1,inactive
13,CC(C)C[C@H](NC(=O)c1[nH]cnc1C(=O)NCCCCCNC(=O)OC(C)(C)C)C(=O)OC(C)(C)C,35.5 µM (active)
14,CCO/C(O)=C1\C(C)=Nc2sc(C(=O)c3ccc(C)cc3)c(N)c2C1c1ccc(C(=O)OC)cc1 (stereo not drawn),inactive
15,CN(/N=C/c1ccc(O)cc1O)c1nc(-c2ccccc2)cc(-c2ccccc2)n1,25.1 µM (active)
16,C=CC[C@H](CC(=O)N(CCO)Cc1ccccc1)C(=O)NC[C@@H](OC(=O)[C@@H](CC=C)Cc1ccc(F)cc1)c1ccccc1,28.2 µM (active)
17,CC1=CC(=Cc2sc3ccccc3[n+]2C)C=C(C)N1CC1CCCO1 (stereo not drawn),inactive
18,CCOC(=O)c1c(NC(=O)C(C)Sc2cccc[n+]2[O-])sc2c1CCN(Cc1ccccc1)C2 (stereo not drawn),inactive
19,Cc1ccc(S(=O)(=O)N2CCOCC2)cc1C(=O)N1C(=O)c2cccc(N)c2C1=O,inactive
20,O=C(NCc1ccccc1)c1c(Cl)nc(Cl)c(Cl)c1Cl,39.8 µM (active)
21,Nc1nc(N)c2cc(Sc3ccc(Cl)cc3)ccc2n1,35.5 µM (active)
22,N#Cc1c(-c2cccc(Br)c2)cc(-c2ccco2)nc1O,inactive
23,CN(C)CCn1cnc2c(c1=N)C(c1ccccc1)c1ccc3ccccc3c1O2 (stereo not drawn),28.2 µM (active)
24,COc1ccc(C(=O)c2sc3nc4c(c(C(F)(F)F)c3c2N)CN(C(C)=O)CC4)cc1OC,inactive

row,Compound,Potency
1,O=C(NCc1ccccc1)c1cccc2c1C(=O)c1ccc(/C=C/c3ccccc3)cc1S2(=O)=O,inactive
2,Cn1nnnc1SCCCNCc1cc(Br)ccc1OCc1ccccc1F,25.1 µM (active)
3,COCCNC(=O)c1cc2c(=O)n3cccc(C)c3nc2n(Cc2ccncc2)c1=N,inactive
4,O=C(Nc1cc2c(=O)n(-c3ccc(Oc4ccccc4)cc3)ccc2oc1=O)c1ccccc1,inactive
5,N=c1n(Cc2ccccc2)c2ccccc2n1CC(O)COc1ccc(Cl)cc1Cl (stereo not drawn),37.7 µM (active)
6,Cc1ccsc1C(=O)N1CCN(c2ccccn2)CC1,inactive
7,COc1cc(OC)c(OC)cc1CN1CCc2nc(Nc3ccc4c(c3)OCCO4)ncc2C1,inactive
8,Cc1ccc(-c2nn(-c3ccccc3)c3[nH]c(=O)c(CNCc4ccccc4)cc23)cc1,39.8 µM (active)
9,COC(=O)c1ccc(NC(=O)c2c(NCc3ccc(OC)c(OC)c3)sc3c2CCCC3)cc1,17.8 µM (active)
10,CN(C)S(=O)(=O)c1ccc(SCC(=O)Nc2cccc(S(=O)(=O)N3CCCC3)c2)nc1,inactive
11,COCCCNc1nc2ccccc2nc1NS(=O)(=O)c1cc(Cl)ccc1Cl,inactive
12,Cc1ccc(N2C(=O)c3cccc4c(N5CCN(C)CC5)ccc(c34)C2=O)c2cccnc12,inactive
13,Nc1c(C(=O)NCCN2CCOCC2)c2nc3ccccc3nc2n1CCc1ccccc1F,inactive
14,CCCNC(=O)C[S+]([O-])Cc1nc(-c2ccccc2C)oc1C (stereo not drawn),inactive
15,CC(=O)c1sc(Nc2nc3cc4c(cc3s2)OCO4)nc1C,inactive
16,CCCCc1cc(-c2nnc(S)o2)c2ccccc2n1,inactive
17,Cc1c(O)ccc2c(CC(=O)N[C@@H](Cc3ccc(O)cc3)C(=O)O)cc(=O)oc12,inactive
18,CCN(CC)C(=O)c1cccc(-c2csc(C(O)c3ccccc3)n2)c1 (stereo not drawn),35.5 µM (active)
19,Cc1cc(C(=O)COC(=O)Cc2c(F)cccc2Cl)c(C)n1C,inactive
20,CCOC(=O)c1c(NC(C)=O)sc2c1CCC(C=O)=C2Sc1ccccc1,39.8 µM (active)
21,CCOc1cc(CNCCCN2CCOCC2)cc(Br)c1OCC(=O)Nc1cccc(C(F)(F)F)c1,20 µM (active)
22,Cc1ccc(S(=O)(=O)Nc2nc3n(n2)C(c2ccccc2Cl)C=C(c2ccccc2)N3)cc1 (stereo not drawn),inactive
23,Cc1ccc(S(=O)(=O)CCC(=O)OCCOc2ccc(Br)cc2)cc1,inactive
24,COc1ccc(OC)c(Nc2nc(NCc3ccco3)c3ccccc3n2)c1,39.8 µM (active)

row,Compound,Potency
1,O=C(CO)N/N=C/c1c2ccccc2cc2ccccc12,inactive
2,Cc1ccc(S(=O)(=O)N2CCN(C(=O)c3cc(C4CC4)nc4c3cnn4C(C)C)CC2)cc1,inactive
3,COc1cc(CN2CCCC(CO)(Cc3cccc(Cl)c3)C2)cc(OC)c1O (stereo not drawn),inactive
4,C/C(=N\NC(=O)c1ccc(Br)cc1)C1C(=O)c2ccccc2C1=O,35.5 µM (active)
5,Cc1cc(C)c2c(N)c(C(=O)c3ccccc3)sc2n1,inactive
6,CC(C)N(C(=O)[C@H]1CC(CC(=O)NCc2cccc(C(F)(F)F)c2)C(=O)N2CCc3c([nH]c4ccccc34)[C@]12C)C(C)C (stereo partly drawn),39.8 µM (active)
7,CCOc1ccc(CCN2C(=O)C(=O)N([C@@H](CC(C)C)CN3CCC[C@@H]3CN3C(=O)C(=O)NC[C@@H]3Cc3ccccc3)C[C@@H]2CC(C)C)cc1,39.8 µM (active)
8,COc1cc(/C=C/C(=O)N2C(=O)c3cccc(N)c3C2=O)cc(OC)c1OC,inactive
9,O=S(=O)([N-]c1nc2ccccc2nc1-[n+]1ccn(Cc2ccccc2)c1)c1ccccc1,inactive
10,C(=N\NC1=NCCN1)/c1ccncc1,inactive
11,Nc1ccc2cc3ccccc3cc2c1,inactive
12,COc1ccc(CNCCC(c2ccc3c(c2)OCO3)c2ccccc2OC)cc1 (stereo not drawn),22.4 µM (active)
13,CSc1ccccc1NC(=O)c1cc(C2CC2)on1,inactive
14,COc1ccc(-c2cc3nc(C)c(CCC(=O)NCc4ccc(F)cc4)c(C)n3n2)c(OC)c1,inactive
15,O=C1c2ccccc2S(=O)(=O)c2cc(N3CCC(C(=O)N4CCCCC4)CC3)ccc21,inactive
16,Cn1c(C(=O)NCC2CCCO2)cc2c(=O)n3ccccc3nc21 (stereo not drawn),inactive
17,COc1cccc(-c2ccc3c(N)c(C(=O)c4ccc(Cl)cc4)sc3n2)c1,inactive
18,CCOC(=O)c1sc(NC(=O)c2nc3nc(C)cc(C(F)F)n3n2)c(C(=O)OC)c1C,inactive
19,Cc1ccc(-n2ncc3c(NCCCN(C)C)ncnc32)cc1Cl,39.8 µM (active)
20,O=C(NN=C(S)Nc1ccccc1)c1ccc(O)cc1,inactive
21,CN(/N=C/c1ccc2c(c1)OCO2)c1nc(N2CCOCC2)nc(N2CCOCC2)n1,inactive
